This note sets out measurements from ChEMBL document CHEMBL3988442, “University of Dundee, Small-Polar-MMV Screening Library” (2021).

What all share (design): scale not given: direction of the effect not stated beside the values
The target of assay [1] is Protein translocase subunit SecA (Escherichia coli (strain K12)) (UniProt P10408). Nature of the assay: Assay to Identify E. coli SecA ATPase Inhibitors. Type of assay: functional. The conditions noted are these: 30 µM.
Assay [2] addresses T1, Ubiquitin-activating enzyme e1, putative (Leishmania donovani (strain BPK282A1)) (UniProt E9BSI1).
T1 sequence (whole entry): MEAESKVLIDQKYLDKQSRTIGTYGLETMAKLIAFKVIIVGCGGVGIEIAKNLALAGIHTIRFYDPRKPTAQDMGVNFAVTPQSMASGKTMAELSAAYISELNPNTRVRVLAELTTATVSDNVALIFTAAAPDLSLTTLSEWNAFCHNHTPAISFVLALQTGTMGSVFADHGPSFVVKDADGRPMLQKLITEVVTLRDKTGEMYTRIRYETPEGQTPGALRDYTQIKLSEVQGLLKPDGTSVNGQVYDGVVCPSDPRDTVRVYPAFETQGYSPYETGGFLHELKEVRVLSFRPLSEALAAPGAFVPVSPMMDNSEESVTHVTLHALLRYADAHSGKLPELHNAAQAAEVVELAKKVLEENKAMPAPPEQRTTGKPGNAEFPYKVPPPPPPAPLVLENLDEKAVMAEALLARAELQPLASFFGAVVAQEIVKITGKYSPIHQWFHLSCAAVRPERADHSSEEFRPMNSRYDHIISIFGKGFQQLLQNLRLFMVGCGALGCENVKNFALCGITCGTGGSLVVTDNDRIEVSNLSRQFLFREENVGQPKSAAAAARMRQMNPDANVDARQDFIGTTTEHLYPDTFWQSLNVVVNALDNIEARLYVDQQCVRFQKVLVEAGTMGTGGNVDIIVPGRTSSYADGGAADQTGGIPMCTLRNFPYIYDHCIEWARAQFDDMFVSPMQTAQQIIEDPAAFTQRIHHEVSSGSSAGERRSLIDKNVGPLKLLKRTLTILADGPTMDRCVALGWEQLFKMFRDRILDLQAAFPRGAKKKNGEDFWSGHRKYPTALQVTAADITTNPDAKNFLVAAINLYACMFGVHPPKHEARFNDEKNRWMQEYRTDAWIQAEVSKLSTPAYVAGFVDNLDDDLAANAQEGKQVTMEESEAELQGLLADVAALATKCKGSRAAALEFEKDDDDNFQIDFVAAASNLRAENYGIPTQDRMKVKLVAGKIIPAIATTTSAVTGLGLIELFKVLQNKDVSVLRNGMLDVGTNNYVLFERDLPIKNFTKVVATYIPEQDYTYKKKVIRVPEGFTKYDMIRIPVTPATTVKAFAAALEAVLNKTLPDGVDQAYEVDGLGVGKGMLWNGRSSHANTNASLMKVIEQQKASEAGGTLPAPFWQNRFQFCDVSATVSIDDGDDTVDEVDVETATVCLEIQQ
Nature of the assay: Leishmania donovani Ubiquitin Activating Enzyme (LdE1). Type of assay: functional. Particulars: 30 µM.

Assay [3] deals with AMP-activated protein kinase, AMPK (Homo sapiens) (UniProt P54646+O43741+P54619+Q9UGJ0+Q9Y478+Q13131+Q9UGI9). Nature of the assay: AMP-dependent Kinase enzyme assay. An in vitro enzyme assay that detects ADP turnover that is directly proportional to AMPK activity. This uses naive AMPK that is activated during the assay with MK-8722. Type of assay: functional. Particulars: 30 µM.

Assay [4] deals with Sialic acid-binding Ig-like lectin 9 (Homo sapiens) (UniProt Q9Y336). The assay is described as follows: Hs-Siglec9 ALPHAscreen SOP 20170721. Particulars: 10 µM.
The subject of assay [5] is Trypanosoma cruzi. The assay is described as follows: Trypanosoma cruzi phosphomannomutase and mannose-1-phosphate guanylyltransferase assay. Type of assay: functional. The conditions noted are these: 10 µM.
Assay [6] concerns the target T2, Arginase-2, mitochondrial (Homo sapiens) (UniProt P78540).
T2 sequence (whole entry): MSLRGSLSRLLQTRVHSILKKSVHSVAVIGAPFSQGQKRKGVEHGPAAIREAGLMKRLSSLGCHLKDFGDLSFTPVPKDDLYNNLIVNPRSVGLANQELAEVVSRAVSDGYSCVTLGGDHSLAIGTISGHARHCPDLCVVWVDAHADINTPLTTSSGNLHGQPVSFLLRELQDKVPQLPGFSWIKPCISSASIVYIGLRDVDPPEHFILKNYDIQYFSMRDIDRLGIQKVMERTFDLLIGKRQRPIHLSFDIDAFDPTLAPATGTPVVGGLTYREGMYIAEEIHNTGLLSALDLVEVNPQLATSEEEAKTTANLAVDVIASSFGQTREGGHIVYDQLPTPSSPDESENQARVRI
The assay is described as follows: in vitro enzyme assay to detect the production of urea directly proportional to the activity of Arginase II. Note: in the data most compounds retested in dose-response had high values. Format: functional. Particulars: 33.3 µM.

Assay [7] deals with T3, Proteasome subunit beta (Trypanosoma cruzi) (UniProt O96673).
T3 sequence (whole entry): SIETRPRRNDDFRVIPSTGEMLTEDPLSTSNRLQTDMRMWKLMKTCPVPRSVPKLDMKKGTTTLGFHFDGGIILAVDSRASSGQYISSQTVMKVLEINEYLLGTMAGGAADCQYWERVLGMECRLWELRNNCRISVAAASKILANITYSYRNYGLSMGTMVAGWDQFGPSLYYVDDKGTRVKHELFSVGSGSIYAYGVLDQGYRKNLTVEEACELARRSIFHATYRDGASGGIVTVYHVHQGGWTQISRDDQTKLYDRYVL
Nature of the assay: Trypanosoma cruzi proteasome chymotrypsin-like activity (TcProtChymo) assay. Note: in the data most compounds retested in dose-response had high values. Format: functional. Particulars: 9.37 µM.

The species named for assay [8] is Homo sapiens. Nature of the assay: To identify inhibition of the IFN signalling (Jak-Stat) pathway via expression of an eGFP reporter gene under the control of an IFN-stimulated response element (ISRE) containing MxA promoter. Type of assay: functional. Particulars: 30 µM. A general note: A reporter such as luciferase makes a cellular process visible.
Assay [9] deals with T4, Tyrosyl-tRNA synthetase, putative (Trypanosoma cruzi (strain CL Brener)) (UniProt Q4DSP6).
T4 sequence (whole entry): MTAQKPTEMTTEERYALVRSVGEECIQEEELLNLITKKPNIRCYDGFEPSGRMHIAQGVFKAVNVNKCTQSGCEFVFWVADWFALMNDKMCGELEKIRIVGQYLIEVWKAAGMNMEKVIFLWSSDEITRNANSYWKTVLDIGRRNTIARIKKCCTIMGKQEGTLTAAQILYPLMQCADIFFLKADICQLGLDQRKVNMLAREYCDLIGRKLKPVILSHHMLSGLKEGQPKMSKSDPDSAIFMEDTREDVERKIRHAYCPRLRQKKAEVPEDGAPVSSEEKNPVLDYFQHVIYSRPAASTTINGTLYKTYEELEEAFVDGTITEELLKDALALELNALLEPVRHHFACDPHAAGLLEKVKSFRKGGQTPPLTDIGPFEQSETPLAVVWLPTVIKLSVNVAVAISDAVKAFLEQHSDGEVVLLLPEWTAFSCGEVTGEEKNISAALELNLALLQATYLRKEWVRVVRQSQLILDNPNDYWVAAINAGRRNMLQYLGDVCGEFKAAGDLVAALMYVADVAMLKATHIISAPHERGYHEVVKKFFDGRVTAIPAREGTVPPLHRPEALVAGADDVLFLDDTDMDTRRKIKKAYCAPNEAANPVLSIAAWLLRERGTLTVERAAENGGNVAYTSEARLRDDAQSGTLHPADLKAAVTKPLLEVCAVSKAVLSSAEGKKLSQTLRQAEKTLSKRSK
The assay is described as follows: Trypanosoma cruzi tyrosyl tRNA synthetase (TcYRS) _High Tyrosine SOP. Note: in the data most compounds retested in dose-response had high values. Format: functional. The conditions noted are these: 30 µM.

Assay [10] concerns the target T4, Tyrosyl-tRNA synthetase, putative (Trypanosoma cruzi (strain CL Brener)). The assay is described as follows: Trypanosoma cruzi tyrosyl tRNA synthetase (TcYRS) SOP. Type of assay: functional. Particulars: 30 µM.
Assay [11] has as its target Chromo domain-containing protein 1 (Saccharomyces cerevisiae (strain ATCC 204508 / S288c) (Baker's yeast)) (UniProt P32657). Nature of the assay: ScCHD-1 Enzyme Inhibition Assay. Note: in the data most compounds retested in dose-response had high values. Format: functional. The conditions noted are these: 30 µM.

For some of these results: Potency and affinity values are given separately.

Chain of Protein translocase subunit SecA (Escherichia coli (strain K12)) (P10408 whole entry): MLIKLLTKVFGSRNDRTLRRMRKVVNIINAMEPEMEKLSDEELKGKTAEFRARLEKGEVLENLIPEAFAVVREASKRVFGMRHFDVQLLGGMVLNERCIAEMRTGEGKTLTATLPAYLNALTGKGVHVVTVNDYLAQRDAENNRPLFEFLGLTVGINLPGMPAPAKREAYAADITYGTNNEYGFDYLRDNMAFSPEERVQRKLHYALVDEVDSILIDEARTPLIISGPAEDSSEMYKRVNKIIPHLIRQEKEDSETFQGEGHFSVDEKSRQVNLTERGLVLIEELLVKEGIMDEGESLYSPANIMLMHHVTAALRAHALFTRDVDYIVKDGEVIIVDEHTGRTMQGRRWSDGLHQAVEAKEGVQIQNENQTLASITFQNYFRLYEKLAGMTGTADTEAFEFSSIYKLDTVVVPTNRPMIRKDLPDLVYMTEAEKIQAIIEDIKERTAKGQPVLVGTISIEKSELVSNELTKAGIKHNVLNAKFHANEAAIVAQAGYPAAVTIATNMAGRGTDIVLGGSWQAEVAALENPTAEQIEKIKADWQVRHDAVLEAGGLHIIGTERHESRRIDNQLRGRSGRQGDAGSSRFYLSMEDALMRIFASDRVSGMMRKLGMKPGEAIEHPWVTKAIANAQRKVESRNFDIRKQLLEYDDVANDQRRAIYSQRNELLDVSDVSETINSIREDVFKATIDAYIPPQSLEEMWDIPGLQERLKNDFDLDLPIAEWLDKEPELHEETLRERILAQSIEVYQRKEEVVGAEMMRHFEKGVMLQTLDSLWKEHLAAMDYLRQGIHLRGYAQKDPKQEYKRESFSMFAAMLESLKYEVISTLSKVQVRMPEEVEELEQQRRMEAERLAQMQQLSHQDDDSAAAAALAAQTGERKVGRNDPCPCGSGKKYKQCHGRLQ
Chain of Chromo domain-containing protein 1 (Saccharomyces cerevisiae (strain ATCC 204508 / S288c) (Baker's yeast)) (P32657 whole entry, the tested form may be a part): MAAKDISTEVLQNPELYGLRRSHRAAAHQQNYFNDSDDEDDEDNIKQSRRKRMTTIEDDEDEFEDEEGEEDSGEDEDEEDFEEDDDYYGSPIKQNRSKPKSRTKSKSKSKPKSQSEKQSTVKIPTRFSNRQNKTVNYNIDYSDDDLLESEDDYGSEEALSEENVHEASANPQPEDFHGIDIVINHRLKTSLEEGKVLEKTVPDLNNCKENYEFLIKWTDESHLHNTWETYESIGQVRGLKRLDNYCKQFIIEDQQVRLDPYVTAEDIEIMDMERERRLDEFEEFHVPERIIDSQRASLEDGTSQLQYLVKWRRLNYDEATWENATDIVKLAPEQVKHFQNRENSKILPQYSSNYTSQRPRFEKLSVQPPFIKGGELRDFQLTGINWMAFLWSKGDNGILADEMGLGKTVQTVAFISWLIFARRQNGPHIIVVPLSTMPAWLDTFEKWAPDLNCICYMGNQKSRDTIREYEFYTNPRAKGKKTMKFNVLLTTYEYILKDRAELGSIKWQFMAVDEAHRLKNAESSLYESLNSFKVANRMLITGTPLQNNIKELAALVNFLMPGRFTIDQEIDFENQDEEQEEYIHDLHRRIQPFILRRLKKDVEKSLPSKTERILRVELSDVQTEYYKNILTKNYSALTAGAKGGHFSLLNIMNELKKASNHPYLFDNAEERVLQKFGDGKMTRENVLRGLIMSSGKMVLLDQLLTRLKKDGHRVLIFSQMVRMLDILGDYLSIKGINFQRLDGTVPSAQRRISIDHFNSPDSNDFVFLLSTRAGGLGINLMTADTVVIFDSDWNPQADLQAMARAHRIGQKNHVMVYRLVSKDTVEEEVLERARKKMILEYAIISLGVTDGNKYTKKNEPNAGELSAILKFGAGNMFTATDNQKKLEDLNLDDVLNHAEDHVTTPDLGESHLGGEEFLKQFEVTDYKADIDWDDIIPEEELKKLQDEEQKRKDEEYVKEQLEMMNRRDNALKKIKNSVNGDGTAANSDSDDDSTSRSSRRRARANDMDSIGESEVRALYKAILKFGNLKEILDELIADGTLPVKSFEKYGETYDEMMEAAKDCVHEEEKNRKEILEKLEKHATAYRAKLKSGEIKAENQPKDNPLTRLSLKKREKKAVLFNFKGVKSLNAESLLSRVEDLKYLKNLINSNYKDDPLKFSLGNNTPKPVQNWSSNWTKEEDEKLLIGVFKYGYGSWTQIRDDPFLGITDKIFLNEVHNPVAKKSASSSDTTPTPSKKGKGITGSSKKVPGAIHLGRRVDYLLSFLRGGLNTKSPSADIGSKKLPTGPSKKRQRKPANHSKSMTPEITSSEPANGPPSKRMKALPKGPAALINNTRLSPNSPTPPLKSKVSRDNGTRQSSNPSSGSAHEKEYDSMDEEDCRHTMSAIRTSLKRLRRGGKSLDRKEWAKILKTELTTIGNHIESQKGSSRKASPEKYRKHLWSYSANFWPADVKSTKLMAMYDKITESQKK
Chain of Sialic acid-binding Ig-like lectin 9 (Homo sapiens) (Q9Y336 whole entry): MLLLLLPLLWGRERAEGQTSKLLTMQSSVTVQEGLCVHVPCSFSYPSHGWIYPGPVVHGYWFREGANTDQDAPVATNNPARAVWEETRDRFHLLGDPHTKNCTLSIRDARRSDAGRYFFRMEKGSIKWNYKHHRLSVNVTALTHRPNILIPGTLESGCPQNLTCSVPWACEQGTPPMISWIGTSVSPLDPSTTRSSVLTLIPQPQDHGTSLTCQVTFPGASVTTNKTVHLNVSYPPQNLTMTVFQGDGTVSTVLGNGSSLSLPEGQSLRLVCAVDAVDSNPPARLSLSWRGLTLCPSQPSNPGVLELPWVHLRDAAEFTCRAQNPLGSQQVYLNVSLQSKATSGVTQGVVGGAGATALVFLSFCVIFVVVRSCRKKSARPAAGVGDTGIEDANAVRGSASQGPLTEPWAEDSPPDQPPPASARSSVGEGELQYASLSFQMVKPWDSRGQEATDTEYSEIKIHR

Regarding `CC1CN(Cc2noc(C3CC3)n2)CCN1Cc1nccn1C` (stereo not drawn), the Percent Effect is -5.15% in assay [1]; 2.53% in assay [2]; -12.8% in assay [3]; 3.3% in [4]; 5.19% in assay [5]; -2.66% in assay [6]. Also, the Percent Effect in assay [7] is 1.72%; in assay [8], 8.77%; in assay [9] it was 6.4%; in [10] it was 11.4%; in [11], -1.35%.
For `CCC1(CO)CCCN(c2ncccc2C#N)C1` (stereo not drawn), the Percent Effect in assay [1] was -4.07%; in assay [2], -5.41%; in assay [3], -0.35%; in assay [4], 5.12%; in [5], -1.74%; in [6] it was -3.81%. Further, the Percent Effect in assay [7] is -0.69%; in [8], 19.1%; in assay [9], -1.59%; in [10] it was 0%; in [11], -3.09%.
In the case of `CCn1ncc2c1CCCC2NCc1cc(Cl)c(OC)c(OC)c1` (stereo not drawn), the Percent Effect in [1] is -5.26%; in [2], 12.7%; in [3] it was -8.16%; in assay [4], 14.8%; in assay [5] it was 3.31%; in [6], 3.04%. In addition, the Percent Effect in assay [7] is -0.901%; in assay [8] it was 66.8%; in assay [9], 9.36%; in assay [10] it was 21.5%; in assay [11], -6.2%.
Turning to `CCc1ccc(C(=O)Nc2ccc(CC3CC(=O)NC3=O)cc2)cc1` (stereo not drawn), the Percent Effect in assay [1] is -1.66%; in assay [2] it was 8.22%; in assay [3] it was 15.3%; in assay [4], 3.15%; in [5], 1.76%; in assay [6], 5.46%. Further, the Percent Effect in assay [7] is 11.9%; in assay [8], 11.7%; in assay [9], 2.15%; in assay [10], 12.5%; in [11], -6.28%.
`c1cc(CNCc2ccnc(N3CCOCC3)c2)c2c(c1)OCCO2`: the Percent Effect in assay [1] is -3.35%; in assay [2] it was 5.41%; in assay [3], -12.3%; in assay [4], 26.3%; in [5], 8.31%; in assay [6], 15.1%. In addition, the Percent Effect in [7] was 6.27%; in assay [8], 15.7%; in assay [9], 1.07%; in [10], 16.1%; in assay [11], -5.85%.
With `CCc1nccn1C1CCCN(C(=O)CCc2nccs2)C1` (stereo not drawn), the Percent Effect in assay [1] was -2%; in [2] it was -5.41%; in assay [3], -10.8%; in assay [4], 5.59%; in assay [5], -0.66%; in assay [6] it was -6.81%. Moreover, the Percent Effect in assay [7] is 5.77%; in assay [8], 1.54%; in assay [9] it was 1.48%; in assay [10], 1.24%; in [11] it was -1.72%.
In the case of `Cn1cc(C(=O)N2C[C@@H]3COC[C@]3(COCc3cccnc3)C2)cn1`, the Percent Effect was 0.921% in assay [1]; 13% in assay [2]; 7.58% in assay [3]; 1.08% in assay [4]; -4.83% in assay [5]; 11% in assay [6]. The Percent Effect is 17.4% in assay [7]; 3.89% in assay [8]; 0% in assay [9]; 8.97% in assay [10]; -5.24% in assay [11].
In the case of `CC(C)N(C)Cc1nnc2n1CCN(Cc1ccncc1)CC2`, the Percent Effect in assay [1] is -1.23%; in assay [2], 8%; in assay [3], 2.82%; in [4], -4.03%; in assay [5], -3.67%; in assay [6], -54.7%. Besides, the Percent Effect in assay [7] was 2.73%; in assay [8] it was 1.94%; in assay [9], -2.08%; in assay [10] it was 5%; in assay [11], -6.5%.
